Assay results as given in PubChem BioAssay.
Several values for one entry are separate records, joined by “and”; a condition that tells them apart may be missing. Identical values can stand only once. Activity calls are given as the source filed them.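 The calls were made as follows, unless noted: active = mean z-score across replicates of 1.96 or higher in either the MELAS or the Rieske mutant cell line; inactive = the rest.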

What was measured:
[1] = yeast 75Q aggregation reduction – 75Q-TubU reporter (AID 1593); details: Yeast 75Q polyglutamine aggregation reporter
[2] = blockers of cytochrome c efflux from mitochondria – biochemical, purified mitochondria (AID 1603); details: stronger effect = lower value;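 also: mouse liver mitochondria challenged with calcium chloride; signal normalized to the plate average as 100%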
[3] = polyglutamine aggregate formation blockers (AID 1604); details: polyglutamine-induced protein aggregation inhibition assay; stronger effect = higher value; tested at 2.5 µM
[4] = Wnt pathway potentiators raising nuclear beta-catenin – imaging, WNT3A-conditioned medium, mouse C2C12, NPC library, primary screen (AID 1117326; in the data active = nuclear beta-catenin stimulation mostly above about 4.2%, no sharp cut-off; inactive = mostly below about 10%); details: stronger effect = higher value
[5] = stimulators of insulin release from INS-1E, primary screen, cell-based, 5 mM glucose, NPC library (AID 1117329;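 active = compound raises insulin release from rat beta cells at 5 mM glucose, no numeric limit stated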); details: rat INS-1E insulin secretion, at 10 µM, stronger effect = higher value
[6] = growth inhibition of GSK3B-pretreated HCT116 cells – cell-based, CellTiter-Glo, 0.2 to 20 µM (AID 1117336;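 active = compounds lowering colon cancer cell viability after pretreatment blocking the GSK3B kinase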); details: HCT116 viability after GSK3B inhibitor, at 20 µM, stronger effect = higher value
[7] = inhibition of endothelial tube formation, primary screen, imaging, VEGF stimulated, CD31 staining, tube area, NPC library (AID 1117340;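 active = compound that reduces growth-factor-driven endothelial tube area in a mixed cell culture, no cutoff stated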); details: VEGF-stimulated ADSC/ECFC co-culture, at 10 µM, stronger effect = higher value
[8] = GLP1 release stimulators, primary, NCI-H716, NPC library (AID 1117341;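 active = compound raises GLP1 secretion from the human gut endocrine cells, with no numeric limit stated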); details: NCI-H716 cells, at 10 µM, stronger effect = higher value
[9] = HCT116 colon cancer cell growth inhibition, primary screen, CellTiter-Glo luminescence, NPC library (AID 1117342;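 active = compounds that lower survival of HCT116 colon cancer cells in the luminescence readout, no numeric limit stated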); details: at 20 µM (top of the series)
[10] = reduced SW480 viability measured with CellTiter-Glo, NPC library, primary (AID 1117343;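 active = compounds that lower viability of the colon cancer cells in the luminescence readout, with no numeric limit stated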); details: CellTiter-Glo luminescence; at 20 µM (top of the series)
[11] = NPC library primary testing for decreased DLD-1 cell viability via CellTiter-Glo (AID 1117346;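 active = compounds that lower survival of DLD-1 colon cancer cells in the luminescence readout, no cutoff given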); details: DLD-1 viability, CellTiter-Glo luminescence; at 20 µM (top of the series)
[12] = target: 6-phosphogluconate dehydrogenase, decarboxylating (Homo sapiens) (UniProt P52209); test: inhibition of human phosphogluconate dehydrogenase – biochemical, recombinant enzyme, NADPH absorbance, primary screen (AID 1159550;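 active = at least 20% inhibition of 6-phosphogluconate dehydrogenase activity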); details: recombinant 6PGD, NADPH absorbance 341 nm; at 10 µM; stronger effect = higher value
Chain of 6-phosphogluconate dehydrogenase, decarboxylating (Homo sapiens) (P52209 whole entry, looked up): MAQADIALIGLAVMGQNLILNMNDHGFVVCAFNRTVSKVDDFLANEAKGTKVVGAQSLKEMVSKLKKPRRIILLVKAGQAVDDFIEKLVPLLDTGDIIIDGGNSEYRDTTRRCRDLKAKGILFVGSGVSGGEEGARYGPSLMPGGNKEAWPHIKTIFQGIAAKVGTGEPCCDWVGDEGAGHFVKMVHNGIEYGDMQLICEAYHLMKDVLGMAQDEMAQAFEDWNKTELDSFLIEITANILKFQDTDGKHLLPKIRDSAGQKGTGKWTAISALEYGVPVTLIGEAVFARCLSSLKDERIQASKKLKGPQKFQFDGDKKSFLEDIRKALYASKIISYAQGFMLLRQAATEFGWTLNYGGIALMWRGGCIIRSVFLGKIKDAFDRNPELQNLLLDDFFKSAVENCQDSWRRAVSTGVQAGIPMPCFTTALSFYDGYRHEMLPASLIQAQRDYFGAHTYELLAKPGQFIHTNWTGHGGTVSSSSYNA

[13] = EMT-state selective cytotoxicity in co-culture – imaging, PC-3E GFP, TEM4-18 mCherry, primary screen (AID 1345086;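 active = compounds killing one labelled cell type while sparing the other, by normalised counts and ratio limits, not self-fluorescent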;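 as to all read-outs here: cells exposed to compound for 72 h before imaging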;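 as to red/green cell ratio (normalised): normalised mesenchymal count divided by normalised epithelial count so high means epithelial killing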); details: PC-3E GFP / TEM4-18 mCherry co-culture, imaging cell counts, at 1 µM; for red/green cell ratio (normalised): actives lie on both sides
[14] = system: Aerobactin synthetase IucA (Klebsiella pneumoniae hvKP1); test: IucA enzyme inhibition, primary screen, biochemical, Spectrum library (AID 1346200; call rule not given here;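 also: 100% = wells without compound and 0% = wells lacking enzyme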); details: malachite green pyrophosphate, A620, at 8 µM, stronger effect = lower value
[15] = MELAS cybrid and Rieske KO viability enhancers – cell-based, MELAS cybrids, Rieske KO mouse fibroblasts, CellTiter-Glo, primary screen (AID 1508586); details: low glucose;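 also: z relative to plate mean and SD of compound and empty wells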
[16] = target: NAD(+) hydrolase SARM1 (Homo sapiens) (UniProt Q6SZW1); test: blocking NAD cleavage by SARM1 SAM-TIR – cell lysate, NAD-Glo luminescence (AID 1508614;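 active = compound whose remaining NAD level is above about 45 nM, limit read from the data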;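 also: higher remaining NAD means stronger inhibition of SARM1 NADase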); details: SAM-TIR HEK293T lysate NADase, at 1 µM, stronger effect = higher value
Chain of NAD(+) hydrolase SARM1 (Homo sapiens) (Q6SZW1 whole entry, looked up, the tested form may be a part): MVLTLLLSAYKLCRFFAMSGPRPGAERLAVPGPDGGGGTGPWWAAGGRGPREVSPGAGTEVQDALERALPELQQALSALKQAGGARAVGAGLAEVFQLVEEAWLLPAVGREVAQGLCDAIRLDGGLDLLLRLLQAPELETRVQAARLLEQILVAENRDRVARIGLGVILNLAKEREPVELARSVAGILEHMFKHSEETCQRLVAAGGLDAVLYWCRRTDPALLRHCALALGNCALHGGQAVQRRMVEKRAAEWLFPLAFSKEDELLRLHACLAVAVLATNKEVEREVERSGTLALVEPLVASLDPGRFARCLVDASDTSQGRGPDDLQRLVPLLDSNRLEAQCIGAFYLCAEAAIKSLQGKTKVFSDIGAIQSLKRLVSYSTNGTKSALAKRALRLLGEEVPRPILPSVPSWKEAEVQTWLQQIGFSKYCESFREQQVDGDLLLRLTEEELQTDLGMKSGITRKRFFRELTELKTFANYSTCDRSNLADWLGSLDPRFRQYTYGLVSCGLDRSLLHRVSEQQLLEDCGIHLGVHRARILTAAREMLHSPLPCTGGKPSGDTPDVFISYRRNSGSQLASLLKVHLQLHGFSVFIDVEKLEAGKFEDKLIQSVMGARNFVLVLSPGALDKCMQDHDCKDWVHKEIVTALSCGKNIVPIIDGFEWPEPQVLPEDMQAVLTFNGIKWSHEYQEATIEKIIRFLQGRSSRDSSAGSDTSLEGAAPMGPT

[17] = target: Mitogen-activated protein kinase 7 (Homo sapiens) (UniProt Q13164); test: Gal4-ERK5 driven luciferase induction – cell-based, HTS, primary screen (AID 1508626;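 active = luciferase signal above three times the same-plate solvent-only control wells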;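 also: luciferase driven by Gal4-ERK5 fusion binding five Gal4 sites before minimal TATA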); details: HeLa Gal4-ERK5 transactivation, 18 h, at 5 µM, stronger effect = higher value
Chain of Mitogen-activated protein kinase 7 (Homo sapiens) (Q13164 whole entry, looked up, the tested form may be a part): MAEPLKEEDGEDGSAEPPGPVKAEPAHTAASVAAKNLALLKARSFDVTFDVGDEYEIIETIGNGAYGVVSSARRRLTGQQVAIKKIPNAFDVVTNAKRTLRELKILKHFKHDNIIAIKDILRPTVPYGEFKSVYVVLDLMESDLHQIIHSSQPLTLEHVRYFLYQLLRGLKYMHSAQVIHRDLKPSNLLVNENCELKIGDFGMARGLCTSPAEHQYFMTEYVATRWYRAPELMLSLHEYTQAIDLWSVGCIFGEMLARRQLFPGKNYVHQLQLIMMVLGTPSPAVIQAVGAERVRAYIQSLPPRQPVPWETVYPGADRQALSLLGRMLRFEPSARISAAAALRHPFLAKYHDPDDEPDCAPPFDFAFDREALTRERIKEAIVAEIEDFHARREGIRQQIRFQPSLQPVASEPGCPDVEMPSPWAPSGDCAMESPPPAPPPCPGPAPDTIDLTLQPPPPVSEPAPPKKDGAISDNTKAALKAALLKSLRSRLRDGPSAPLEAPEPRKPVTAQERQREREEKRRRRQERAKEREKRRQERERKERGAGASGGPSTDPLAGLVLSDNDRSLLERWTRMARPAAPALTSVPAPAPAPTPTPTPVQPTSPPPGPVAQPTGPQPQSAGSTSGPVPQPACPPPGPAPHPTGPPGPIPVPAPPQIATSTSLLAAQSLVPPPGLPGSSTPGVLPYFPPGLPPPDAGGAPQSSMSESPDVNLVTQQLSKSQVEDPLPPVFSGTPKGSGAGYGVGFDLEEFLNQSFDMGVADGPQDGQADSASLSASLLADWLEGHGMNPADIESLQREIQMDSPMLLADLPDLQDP

[18] = galactose survival enhancers in mitochondrial complex I cybrids – cell-based, galactose medium, ATP luminescence, primary screen (AID 1645843;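 active = z-score of at least 1.8 in each of two replicates, scored against plate mean and spread of sample wells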;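 also: positive z means more ATP and so rescue of galactose-driven cybrid death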); details: complex I mutant cybrid cells, 72 h, stronger effect = higher value
[19] = viability loss with induced miR-34 in A549 – imaging, A549 dox-inducible miR-34, nuclei and caspase counts, primary screen (AID 1347080;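 active = compounds whose cell count with miR-34 switched on is under 0.7 times the count with it off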); details: A549 miR-34 inducible, Hoechst nuclei count, 48 h
[20] = measured here: epithelial PC-3E GFP cell survival
[21] = measured here: mesenchymal TEM4-18 mCherry cell survival
[22] = MELAS cybrid survival, CellTiter-Glo 48 h, stronger effect = higher value
[23] = Rieske KO mouse fibroblast survival, CellTiter-Glo 72 h

In the case of `CCC1(c2ccc(N)cc2)CCC(=O)NC1=O` (configuration not stated), the score [1] is reported as 1.07, the cytochrome c release ratio [2] is reported as 0.66 and the inhibition of aggregation [3] is reported as -9.29%. For the same compound, the nuclear beta-catenin stimulation ([4]; at 10 µM) was -0.3% (inactive), the nuclear beta-catenin stimulation ([4]; stimulation, at 2 µM) was -0.3% and the insulin secretion stimulation [5] was -2.7% (inactive). For the same compound, the viability decrease [6] was -4.4% (inactive), the tube area decrease [7] was 14.2% (inactive) and the GLP1 secretion stimulation [8] was 4.2% (inactive). The inhibition of viability [9] was -0.6% (inactive), the viability decrease (inhibition) [10] was 45.3% (inactive) and the viability decrease (inhibition) [11] was 10% (inactive). For the same compound, the inhibition [12] was 13.3% (inactive), the red/green cell ratio (normalised) [13] was 0.89 (inactive) and the normalised cell number [13, 20] was 1.36. The normalised cell number [13, 21] was 1.2, the activity remaining [14] was 112% (inactive) and the z-score [15, 22] was -0.397 (inactive) and 0.19 (inactive) and 0.162 (inactive). For the same compound, the z-score [15, 23] was -0.0248 and -0.0255 and -0.773, the remaining NAD [16] was 10 nM (inactive) and the luciferase signal [17] was 56 AU (inactive). The z-score [18] was 0.24 (inactive) and 0.82 (inactive) and 0.775 (inactive).
With `CC(NC(C)(C)C)C(=O)c1cccc(Cl)c1` (configuration not stated) the nuclear beta-catenin stimulation ([4]; at 10 µM) was -0.1% (inactive), the nuclear beta-catenin stimulation ([4]; stimulation, at 2 µM) was 7.1% and the insulin secretion stimulation [5] was 0.3% (inactive). The viability decrease [6] was -43.9% (inactive), the tube area decrease [7] was 9.3% (inactive) and the GLP1 secretion stimulation [8] was 0.3% (inactive). The inhibition of viability [9] was 9.97% (inactive), the viability decrease (inhibition) [10] was 30.2% (inactive) and the viability decrease (inhibition) [11] was -10.5% (inactive). For the same compound, the inhibition [12] was -4.52% (inactive), the red/green cell ratio (normalised) [13] was 1.12 (inactive) and the normalised cell number [13, 20] was 1.04. The normalised cell number [13, 21] was 1.16, the activity remaining [14] was 97% (inactive) and the z-score [15, 22] was -0.0615 (inactive) and 0.02 (inactive) and 0.556 (inactive). The z-score [15, 23] was -0.319 and -0.308 and 0.695, the remaining NAD [16] was 10 nM (inactive) and the luciferase signal [17] was 52 AU (inactive).
Compound `C=C(C)[C@H]1Cc2c(ccc3c2O[C@@H]2COc4cc(OC)c(OC)cc4[C@@H]2C3=O)O1` has a score [1] of 3.23, a cytochrome c release ratio [2] of 1.15 and an inhibition of aggregation [3] of 33.3%. For the same compound, the nuclear beta-catenin stimulation ([4]; at 10 µM) was 92.8% (active), the nuclear beta-catenin stimulation ([4]; stimulation, at 2 µM) was 43.8% and the insulin secretion stimulation [5] was -0.1% (inactive). For the same compound, the viability decrease [6] was 4.4% (inactive), the tube area decrease [7] was 107% (active) and the GLP1 secretion stimulation [8] was 2.2% (inactive). The inhibition of viability [9] was 60.6% (active), the viability decrease (inhibition) [10] was 88.3% (active) and the viability decrease (inhibition) [11] was 83.4% (active). The inhibition [12] was 10.4% (inactive), the red/green cell ratio (normalised) [13] was 1.19 (inactive) and the normalised cell number [13, 20] was 0.27. For the same compound, the normalised cell number [13, 21] was 0.32, the activity remaining [14] was 92.3% (inactive) and the fold change ([19]; stronger effect = lower value) was 1.11 (inactive). For the same compound, the fold change ([19]; measured here: relative caspase fold change +Dox/-Dox) was 0.665, the cell count ([19]; measured here: total cells with miR-34 induction, stronger effect = lower value) was 1680 and the cell count ([19]; measured here: total cells without miR-34 induction) was 1510. The luciferase signal [17] was 52 AU (inactive) and the z-score [18] was -1.29 (inactive).
For `COC1CC(=C(c2cccs2)c2cccs2)C[N+](C)(C)C1` (configuration not stated), the nuclear beta-catenin stimulation ([4]; at 10 µM) was -1.6% (inactive), the nuclear beta-catenin stimulation ([4]; stimulation, at 2 µM) was 1.1% and the insulin secretion stimulation [5] was 0.1% (inactive). For the same compound, the viability decrease [6] was -13.9% (inactive), the tube area decrease [7] was 10.1% (inactive) and the GLP1 secretion stimulation [8] was -0.6% (inactive). For the same compound, the inhibition of viability [9] was 8.3% (inactive), the viability decrease (inhibition) [10] was -2.9% (inactive) and the viability decrease (inhibition) [11] was -0.4% (inactive).
